Source: PubChem (Broad Institute)
This is one part of a sample in which hits are shown more often than they occur.
Rtt109 HAT inh – inhibitors of Candida albicans Rtt109/Vps75 histone acetyltransferase; inhibition, % at 34.9 µM; actives 0.16% (n = 330,000); AID 540336; purified Rtt109/Vps75, ThioGlo CoA-SH fluorescence, 4 h; Q5AAJ8;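 active means inhibition of at least 50% in every replicate; inconclusive means best replicate reaches 50% inhibition but some replicates fall short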
Target sequence (Q5AAJ8 whole entry, looked up): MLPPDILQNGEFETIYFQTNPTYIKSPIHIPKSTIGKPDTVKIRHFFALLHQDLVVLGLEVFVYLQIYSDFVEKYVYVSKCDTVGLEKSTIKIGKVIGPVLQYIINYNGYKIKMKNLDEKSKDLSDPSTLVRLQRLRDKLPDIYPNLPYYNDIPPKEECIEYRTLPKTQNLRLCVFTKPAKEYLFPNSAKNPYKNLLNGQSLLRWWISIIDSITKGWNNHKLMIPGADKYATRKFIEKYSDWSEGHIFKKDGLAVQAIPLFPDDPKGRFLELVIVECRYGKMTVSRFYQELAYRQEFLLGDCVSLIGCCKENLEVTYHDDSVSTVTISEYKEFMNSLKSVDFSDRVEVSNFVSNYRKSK
PglD inh – inhibitors of Campylobacter jejuni PglD acetyltransferase; purified PglD enzyme, DTNB colorimetric CoA detection; inhibition, % at 12.5 µM; actives 0.098% (n = 360,000); AID 602405; in the data active means inhibition above about 16%, passing the limit was not always enough; inconclusive means no clear call, values can overlap the other calls
N-glyco inh – N-linked glycosylation inhibition; D54 ERlucT glycosylation luciferase reporter, 24 h; percent of 100 nM tunicamycin response; reporter increase, % at 12.5 µM; actives 0.23% (n = 360,000);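 active means mean luciferase reporter signal, scaled so untreated is 0 and the glycosylation-blocking control 100, at or above a set limit in every replicate; inconclusive means mean reaches the limit but not every replicate does; inactive means mean below the limit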;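 further: luciferase carries N-glycosylation sites so blocking glycosylation raises the light; 0% = median of neutral control wells and 100% = median of 100 nM tunicamycin wells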
DENV2 CPE – protects cells from dengue virus 2 cytopathic effect | DENV2-infected cells, cytopathic effect rescue, plate reader | CPE inhibition, % at 9.99 µM | actives 1.7% (n = 350,000) | AID 651640; in the data active means CPE inhibition above about 20%, passing the limit was not always enough; inconclusive means no clear call, values can overlap the other calls; tested in BHK-21 cells;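 further: 0% = median of neutral control wells and 100% = median of positive control wells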
* = called active by the depositor; ? = inconclusive; / = no result given; ! = a repeat was not active.

SMILES	Rtt109 HAT inh	PglD inh	N-glyco inh	DENV2 CPE
Cc1oc2c(C)c3oc(=O)c(CCC(=O)NCCN4CCOCC4)c(C)c3cc2c1C	-13	-4	0	29*
C[C@@H]1CN([C@H](C)CO)C(=O)Cc2cc(NC(=O)Cc3ccccc3)ccc2O[C@@H]1CN(C)Cc1ccc(Cl)c(Cl)c1	/	-2	/	88*
C/C=C\C(=O)Nc1cccc(C2=NOC3(C2)C[C@@H](C(N)=O)N(C(=O)c2ccc(OC)cc2)C3)c1 (stereo partly drawn)	/	/	/	22*
Cc1ccc(S(=O)(=O)c2nnn3c2nc(N2CCOCC2)c2ccccc23)cc1C	4	-1	1	25*
O=C(O)c1ccc(N=NN2CCCCCC2)cc1	-4	/	-10	112*
COc1ccc(-c2ccc3c(c2)[C@@H]2[C@@H](CCN2C(=O)C2CCCC2)[C@H](CO)N3C)cc1	/	/	/	17
O=C(C[C@@H]1C=C[C@@H](NC(=O)c2ccc(F)cc2)[C@@H](CO)O1)NCc1ccncn1	/	9	/	4
COCC#Cc1ccc2c(c1)O[C@H](CN(C)S(=O)(=O)c1ccc(F)cc1)[C@@H](C)CN([C@@H](C)CO)S2(=O)=O	/	0	/	-3
COc1ccc2c3c(n(C)c2c1)[C@H](CO)N(C)CC31CCN(C(=O)CN2CCOCC2)CC1	/	/	/	53*
C[C@H](CO)N1C[C@H](C)[C@H](CN(C)Cc2ccc(C(=O)O)cc2)OCCCC[C@H](C)Oc2ccc(NC(=O)Cc3ccccc3)cc2C1=O	/	1	/	0
COC(=O)[C@@]1(Cc2ccccc2)[C@H]2C(=O)N(Cc3ccccc3)C(=O)[C@H]2[C@H]2CN=C(SCc3ccc(Cl)cc3)N21	3	-2	-5	85*
CCc1c(C)c2ccc(OC(C)C(=O)NC(Cc3c[nH]c4ccc(O)cc34)C(=O)O)c(C)c2oc1=O (stereo not drawn)	10	2	0	1
COc1ccc(C(C)NC(=O)c2ccccc2Cl)cc1OC (stereo not drawn)	-3	2	1	64*
O=C(C[C@@H]1CC[C@@H](NC(=O)CN2CCOCC2)[C@@H](CO)O1)NCc1cccc(F)c1	/	0	/	-1
O=C(NC[C@@H]1N[C@@H](CO)[C@@H]1c1ccc(-c2ccccc2F)cc1)c1ccccn1	/	-3	/	7
COc1ccc(NC(=O)N(C)C[C@@H]2Oc3ccc(NS(=O)(=O)c4ccccc4)cc3CC(=O)N([C@@H](C)CO)C[C@H]2C)cc1	/	/	/	-6
CN1CCN(C(=O)C2=C[C@@H](c3ccc(C(F)(F)F)cc3)C[C@@H](OCc3ccc(CO)cc3)O2)CC1	6	2	-1	78*!
CCCCNC(=O)c1ccc(NS(=O)(=O)c2ccc3[nH]c(=O)[nH]c3c2)cc1	-5	0	0	23*
C[C@@H]1CCCCO[C@@H](CN(C)Cc2ccc(Cl)c(Cl)c2)[C@@H](C)CN([C@@H](C)CO)C(=O)c2cc(NC(=O)Cc3ccccc3)ccc2O1	/	1	/	-2
COc1cccc(CNC(=O)C[C@H]2CC[C@@H](NC(=O)C3CCC3)[C@H](CO)O2)c1	/	5	/	36*
CCCNC(=O)Nc1ccc2c(c1)OC[C@@H](C)N(Cc1ccccn1)C[C@H](C)[C@@H](OC)CN(C)C2=O	/	2	/	9
CN1CCN(C(=O)C[C@@H]2CC[C@@H]3[C@H](COC[C@@H](O)CN3Cc3cccc(Cl)c3)O2)CC1	/	-1	/	31*!
Nc1[nH]c(C(=O)c2ccc(Br)cc2)c(-c2ccc(Cl)cc2)c1C(=O)NCCc1c[nH]c2ccccc12	/	/	/	44*
COc1ccc(-n2nc([N+](=O)[O-])c(=NCc3ccc4c(c3)OCO4)n2O)cc1	-4	-1	2	32*
COc1ccc(S(=O)(=O)N(C)C[C@H]2Oc3ccc(NS(C)(=O)=O)cc3CC(=O)N([C@H](C)CO)C[C@H]2C)cc1	/	1	/	5
SMILES	Rtt109 HAT inh	PglD inh	N-glyco inh	DENV2 CPE
Cc1ccc(S(=O)(=O)Nc2ccc3c(c2)C(=O)N([C@@H](C)CO)C[C@H](C)[C@@H](CN(C)C(=O)NC(C)C)OCCCC[C@@H](C)O3)cc1	/	/	/	22*
CC(C)NC(=O)Nc1ccc2c(c1)CC(=O)N([C@H](C)CO)C[C@H](C)[C@@H](CN(C)C(=O)Nc1ccc(C(F)(F)F)cc1)O2	/	3	/	-14
COc1ccccc1N1CCN(S(=O)(=O)CCNC(=O)CCc2ccccc2)CC1	/	8	0	119*
Cc1nn(C)cc1NC(=O)C[C@H]1CC[C@@H]2[C@H](COc3ccc(NC(=O)NC(C)C)cc3C(=O)N2C)O1	/	1	/	33*
COc1cccc(/C=C2/Sc3ccc(C(=O)NCCN4CCCC4)cc3NC2=O)c1	55*	1	-11	-1
CC(=O)N1CCCCN2[C@@H](CO)[C@@H](c3ccc(C#Cc4ccccc4F)cc3)[C@@H]2C1	/	-3	/	59*
CC(C)NC(=O)N(C)C[C@@H]1Oc2c(NC(=O)Nc3ccccc3)cccc2C(=O)N([C@@H](C)CO)C[C@H]1C	/	3	/	-18
C[C@@H]1CCCCO[C@H](CN(C)C(=O)NC2CCCCC2)[C@H](C)CN([C@@H](C)CO)C(=O)c2cc(NC(=O)Nc3ccccc3)ccc2O1	/	2	/	12
CCOc1ccc(C2=CC(=O)C[C@H](c3ccc(OC)cc3)C2)cc1	1	-1	8	26*
CN(C)CC(=O)Nc1ccc2c(c1)[C@@H]1C[C@H](CC(=O)N3CCN(C)CC3)O[C@@H](CO)[C@@H]1O2	/	1	/	4
C[C@H]1CN([C@@H](C)CO)C(=O)c2cccc(NC(=O)c3ccncc3)c2O[C@H]1CN(C)C(=O)Nc1ccccc1	-4	-1	2	16
CCN(C(=O)CSc1nnc(NCCOC)s1)c1c(N)n(Cc2ccccc2)c(=O)[nH]c1=O	13	1	3	69*
Cc1cccc(CN2CCN(C(=O)c3cccc4ccccc34)CC2)c1	7	-5	-3	43*
CCCNC(=O)C[C@H]1CC[C@@H]2[C@H](COC[C@@H](O)CN2C(=O)c2ccccn2)O1	/	0	/	89*!
Cc1noc(C)c1NC(=O)N(C)C[C@H]1Oc2ccc(NC(=O)CCCCCC(=O)Nc3ccccc3N)cc2C(=O)N([C@@H](C)CO)C[C@@H]1C	/	-39	/	4
C/C(=N\NC(=O)c1nnn(-c2nonc2N)c1-c1ccccc1)c1cccnc1	3	1	1	96*
COc1ccc(NC(=O)Nc2ccc3c(c2)[C@@H]2C[C@@H](CC(=O)N4CCCCC4)O[C@H](CO)[C@@H]2O3)cc1	/	1	/	0
CC1=C(C(=O)N(C)C)CC(CC(=O)NCC2CCCCC2)C(=O)N1CCCN1CCCC1=O (stereo not drawn)	/	-4	3	-4
C[C@@H]1CN([C@@H](C)CO)C(=O)Cc2cc(NS(=O)(=O)c3cccs3)ccc2O[C@H]1CN(C)S(=O)(=O)c1ccccc1	/	1	/	78*
